# Screens from PubChem BioAssay.
# HIV RNase H inh-1 = HIV-1 RT RNase H inhibitors, primary screen, biochemical, fluorescence | inhibition, % at 10 µM | Gag-Pol polyprotein (Human immunodeficiency virus type 1 group M subtype B (isolate … | 1.9% of 65,000 active | RT-RNase H RNA/DNA duplex cleavage | AID 565, 2006; in the data active = inhibition above about 50%
# HIV RNase H inh-2 = HIV-1 RT RNase H inhibitors, retest, confirmation, biochemical; shares compounds with HIV RNase H inh-1; Recombinant RT RNase H, fluorescent RNA/DNA duplex cleavage; inhibition, % at 10 µM; 39% of 1,000 active; in the data active = inhibition above about 48%; inconclusive = no clear call, values can overlap the other calls
# Numbers stand for hits; – = inactive; ? = inconclusive. Many of the other results were omitted from the sample, so hits are more common in it than they were.
SMILES,HIV RNase H inh-1,others
CC(C)C(c1nnnn1C1CCCCC1)N1CCOCC1 (centres undefined),–,
Cc1cc(NC(=O)C2COc3ccccc3O2)no1 (centres undefined),–,
COc1cccc(C2=CC(c3ccccc3)n3ncnc3N2)c1 (centres undefined),–,
COc1ccc(CC[n+]2cc(/N=C(\C)[O-])on2)cc1OC,–,
CC(Sc1nnnn1-c1ccccc1)C(=O)Nc1ccc(Cl)cn1 (centres undefined),–,
CN(CC(=O)NCc1cccs1)S(=O)(=O)c1cccc2nsnc12,–,
Cn1cc(CC(=O)Nc2cccc(C#N)c2)c2ccccc21,–,
COC(=O)c1ccccc1NC(=O)C12CCC(C)(C(=O)O1)C2(C)C (centres undefined),–,
CN1/C(=N\O)c2cccc3cccc1c23,61.4,HIV RNase H inh-2=–
CC1CCC(NC(=O)CN2C(=O)C3CCCN3c3ncc(Cl)cc32)CC1 (centres undefined),–,
O=C(CSCC(=O)NCc1ccco1)NCc1ccco1,–,
C=CCn1c(=O)c(C(=O)Nc2nnc(C)s2)c(O)c2ccccc21,83,HIV RNase H inh-2=98
CCOC(=O)c1sc(NC(=O)CSc2nc3c(cc2C#N)CCCCCC3)c(C#N)c1C,72.9,HIV RNase H inh-2=?
O=C(c1nn2c(C(F)(F)F)cc(-c3ccco3)nc2c1Br)N1CCCc2ccccc21,–,
COc1ccc(-c2c3c([nH]c(=S)c2C#N)CCC3)cc1,81,HIV RNase H inh-2=–
COC(=O)C1=C2SC(C)C(=O)N2C(N)=C(C#N)C1c1ccc(OC)c(OC)c1 (centres undefined),–,
CC(=O)NCCn1c(SCc2cc(=O)n3cc(Cl)ccc3n2)nc2ccccc2c1=O,–,
COc1ccc(-c2nnn(CC(=O)Nc3sc4c(c3C#N)CCCC4)n2)cc1,–,
Cc1ccc(-c2nc3ncccc3o2)cc1NC(=O)Cc1ccc(Cl)cc1,–,
CCOC(=O)Cn1c(C)c(C#N)c2ccccc21,–,
CC(=O)Nc1ccc(S(=O)(=O)c2ccc(N)cc2)cc1,–,
O=C(Nc1nc(NC(=O)c2ccco2)n(-c2ccccc2)n1)c1ccccc1,53,HIV RNase H inh-2=–
COc1ccccc1N1CCN(CC(O)c2ccc3cc[nH]c3c2)CC1 (centres undefined),–,
O=c1cc(CSc2ccc(S(=O)(=O)N3CCCCC3)cn2)nc2sccn12,–,
CC1(C)Cc2c(C#N)c(N3CCCC3)nc(-c3ccco3)c2CO1,–,
SMILES,HIV RNase H inh-1,others
O=C1C2ON(c3ccccc3)C(c3cccnc3)C2C(=O)N1c1ccc(Cl)c(Cl)c1 (centres undefined),–,
O=C(CN1CCN(c2ncccn2)CC1)NCCC1=CCCCC1,–,
COc1cccc(-c2nnc(NC(=O)c3ccc(S(=O)(=O)N4CCOCC4)cc3)o2)c1,–,
COC(=O)CSc1nnc(CNC(=O)c2cccs2)n1-c1cc(OC)ccc1OC,–,
CCOC(=O)c1cnc(SCC(=O)Nc2cc(OC)cc(OC)c2)nc1N,–,
COc1ccccc1CNC(=O)N[C@@H](Cc1ccccc1)C(=O)O,–,
COc1ccc(N2CCN(C(=O)CCNS(=O)(=O)c3ccc(Br)s3)CC2)cc1,–,
O=C(COCc1nc2ccccc2c(=O)[nH]1)NC1CCCC1,–,
O=C(CSc1ccc2nnc(-c3ccccn3)n2n1)NCC1CCCO1 (centres undefined),–,
O=C(Cn1c(=O)n(Cc2ccco2)c(=O)c2c3c(sc21)CCCC3)Nc1ccccc1,–,
CCN(Cc1cc2ccccc2[nH]c1=O)C(=O)C(C)C,–,
c1ccc(Nc2nc3ccccc3[nH]2)nc1,79.5,HIV RNase H inh-2=–
CCOC(=O)C1C(=O)NC(SCC(N)=O)=C(C#N)C1c1ccccc1OCC (centres undefined),66,HIV RNase H inh-2=–
CC(C)(C)c1ccc(-c2nnc3sc(-c4ccncc4)nn23)cc1,94.7,HIV RNase H inh-2=57.6
CCOC(=O)c1cc(C)n(-c2ccc(OC)c(OC)c2)c1C,–,
COc1ccc(-c2cc(=O)oc3cc(OCc4nn[nH]n4)ccc23)cc1,–,
O=C(NCCc1ccc(Cl)cc1)C1CCN(S(=O)(=O)N2CCC3(CC2)OCCO3)CC1,–,
O=C1CC(c2ccc3c(c2)OCO3)CN1 (centres undefined),–,
COc1cc2c(cc1OC)C(C(=O)Nc1ccc3c(c1)OCCO3)C(c1cccnc1)N(C)C2=O (centres undefined),–,
Cc1ccc2oc(=O)c3cnn(CC(=O)N(CCCN4CCOCC4)Cc4ccco4)c3c2c1,–,
N#CC1=C(C2CC2)CC(c2ccccc2)C(C#N)=C1N (centres undefined),–,
COC(=O)CSc1nnc(-c2ccncc2)n1N,–,
CSc1ccc(-c2c(C#N)c(N)nc3c2CCCC3)cc1,–,
CCCn1nnc(NC(=O)c2cc(Br)cc(Br)c2OC)n1,–,
O=C(CSc1nnc(CN2CCOCC2)n1-c1ccccc1)N1CCc2ccccc21,–,
SMILES,HIV RNase H inh-1,others
COC(=O)c1c(N2C(=O)CCC2=O)sc2c1CCCC2,–,
CCOCCCn1c(=S)[nH]c2cc3c(cc2c1=O)OCO3,–,
OCCN1CCN(c2nc(-c3ccccc3)c3cc(Cl)ccc3n2)CC1,–,
COC(=O)/C(C#N)=C1/SC=C(C)N1c1ccccc1,–,
COCc1nc2ccccc2n1CCOc1ccccc1OC,80.3,HIV RNase H inh-2=–
COCCSc1ccccc1C(=O)NCCCn1ccnc1,–,
COc1ccc(N/C(C)=C2/C(=O)C(=O)N(CCO)C2c2ccc(Br)cc2)cc1 (centres undefined),–,
COc1cc(Cl)c(S(=O)(=O)NCc2cccnc2)cc1Cl,–,
O=C(NC1CC1)c1ccc(CS(=O)(=O)c2c(Cl)cccc2Cl)o1,–,
COc1ccc(N=c2oc3c(OC)cccc3cc2C(=O)NCc2ccco2)cc1OC,–,
Cc1cc(C(F)(F)F)nc(SCC(=O)NC2=NC(=O)C(C)S2)n1 (centres undefined),60.3,HIV RNase H inh-2=?
Cc1ccc(-n2nc(C)c3c2NC(=O)CSC3c2ccc3c(c2)OCO3)cc1 (centres undefined),60,HIV RNase H inh-2=64
O=C(CCSCCC(=O)NCc1ccco1)NCc1ccco1,77,HIV RNase H inh-2=47
COCc1cc(C2SCC(=O)Nc3c2c(=O)[nH]n3C(C)C)ccc1OC (centres undefined),–,
CN1CCN(C(=O)c2ccc3c(=O)n(Cc4ccc(Cl)cc4)c(=S)[nH]c3c2)CC1,–,
O=C(Cc1cn2ccsc2n1)Nc1nc2c(s1)CN(Cc1ccccc1)CC2,–,
Cc1cc(C)nc(SCC(=O)NC2=NC(=O)C(C)S2)n1 (centres undefined),–,
CCOC(=O)c1sc(=S)n(Cc2ccccc2)c1N,–,
Cc1cc(C)nc(SCC(=O)Nc2ccc(S(=O)(=O)Nc3onc(C)c3C)cc2)n1,–,
N#Cc1c(NC(=O)c2ccncc2)sc2c1CCC2,64,HIV RNase H inh-2=–
CC(C)COC(=O)n1c(SCC(=O)N(C)C)nc2ccccc21,–,
Cc1c(C#N)c2ccccc2n1CC(=O)O,–,
O=C(CCC1CCCCC1)N1CCN(Cc2ccc3c(c2)OCO3)CC1,–,
Cc1cc(NC(=O)CSc2nc(C(C)C)nc3sc4c(c23)CCCC4)no1,70,HIV RNase H inh-2=–
CCN(CC)c1ccc(C(=S)N2CCN(c3ccccc3)CC2)cc1,73,HIV RNase H inh-2=–
COc1cc(-c2nn3c(COc4ccccc4)nnc3s2)cc(OC)c1OC,71,HIV RNase H inh-2=–
Cc1ccccc1NC(=O)C1CCCN1C(=O)NC1CCCCC1 (centres undefined),–,
N#Cc1cc2c(=O)n3ccccc3nc2n(Cc2cccnc2)c1=O,–,
